Compound activity from PubChem BioAssay.
In the library only some 3.9% were active in any assay of this set; here they are far more common.
PK Bst – Pyruvate Kinase | purified pyruvate kinase, luminescence ATP production; ribose 5-phosphate activator present at AC10 | Potency, µM | 51,000 compounds, 1.2% hits | AID 361, 2006; in the data active = potency below about 11 µM; inconclusive = mostly about 12 µM to 25 µM;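 the screen sought inhibitors and activators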
ERK AVP block – qHTS Assay for Inhibitors of the ERK Signaling Pathway using a Homogeneous Screening Assay. HEK293-V1b, vasopressin-stimulated pERK AlphaScreen. Potency, µM (series often up to 57.5 µM), usual class: inhibitors. 72,000 compounds, 0.99% hits; note: nearly all actives have a fitted effect of over 55% in size
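HEK293 cells stably expressing V1b receptor, preincubated 30 min at 37 °C with compound, then stimulated 5 min with 25 nM vasopressin. Phospho-ERK by AlphaScreen SureFire after 5 h RT; normalized to DMSO and vasopressin; AC50 by Hill fit.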
FLuc inh – qHTS Assay for Inhibitors of Firefly Luciferase. Potency, µM (doses to about 57.1 µM), usual class: inhibitors. Luciferin 4-monooxygenase (Photinus pyralis), P08659. 72,000 compounds, 2.2% hits. purified firefly luciferase, luminescence, 8 min. AID 411, 2009; note: nearly all actives have a fitted effect of over 40% in size
Target sequence (P08659 whole entry, looked up): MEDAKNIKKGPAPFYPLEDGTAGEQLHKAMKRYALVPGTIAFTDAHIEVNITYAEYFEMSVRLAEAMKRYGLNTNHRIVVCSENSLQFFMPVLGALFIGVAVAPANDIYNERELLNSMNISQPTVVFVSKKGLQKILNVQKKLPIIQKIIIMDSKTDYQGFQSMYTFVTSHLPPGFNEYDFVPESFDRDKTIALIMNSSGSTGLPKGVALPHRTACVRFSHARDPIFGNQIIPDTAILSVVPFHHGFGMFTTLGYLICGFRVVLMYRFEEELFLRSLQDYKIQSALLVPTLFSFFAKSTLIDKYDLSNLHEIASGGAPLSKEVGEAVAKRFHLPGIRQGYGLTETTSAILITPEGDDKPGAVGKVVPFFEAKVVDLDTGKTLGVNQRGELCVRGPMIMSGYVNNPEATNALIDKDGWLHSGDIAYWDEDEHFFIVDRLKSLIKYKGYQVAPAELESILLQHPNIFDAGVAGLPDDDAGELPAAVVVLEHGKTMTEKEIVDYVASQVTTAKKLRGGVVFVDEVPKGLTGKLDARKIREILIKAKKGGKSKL
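Here, luciferase activity is measured as luminescence following an 8 min room-temperature reaction at 10 uM ATP, pH 7.2. Every library sample is titrated.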
GBA mod – Glucocerebrosidase; purified enzyme, resorufin glucoside fluorescence (screen aimed at inhibitors), 20 min; Potency, µM; 48,000 compounds, 1.1% hits; in the data active = potency below about 15 µM; inconclusive = mostly about 16 µM to 33 µM;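 note: the screen sought inhibitors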
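Compounds titrated against 0.2 nM normal enzyme, 30 uM resorufin beta-D-glucopyranoside substrate, citrate/phosphate buffer with taurocholate and tween-20, pH 5.9. Reaction ran 20 min at room temperature; fluorescence (Ex 548/Em 600) gave AC50.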
A number is an active result; [ ] = dose if it differs, or a comment. Unless noted, calls come from the whole dose curve; as a rule, active = well fitted curve in the direction sought with a large enough effect; inconclusive = small, poorly fitted or top-dose-only effect, or another doubt; inactive = no such curve, though single readings can be large; an effect the other way counts as inactive or inconclusive.

Results for Cn1c(=O)c2[nH]c(CCC(=O)O)nc2n(C)c1=O ?
ERK AVP block: inactive[11.5 µM]; FLuc inh: inactive[11.4 µM]

Results for CC(C)c1cc(C(=O)Nc2cccc(Cl)c2)no1 ?
PK Bst: inactive; ERK AVP block: inactive; FLuc inh: 13µM; GBA mod: inactive

How did O=C(Nc1ccccc1N1CCOCC1)c1ccc(Br)o1 do in these assays?
PK Bst: inactive; ERK AVP block: inactive; FLuc inh: inactive; GBA mod: inactive

How did O=C1C(C=NCCCN2CCOCC2)=C(O)c2ccccc21 do in these assays?
ERK AVP block: inactive; FLuc inh: inactive

How did Cc1ccc2nc(NC(=O)CNS(=O)(=O)c3ccc(Br)s3)sc2c1 do in these assays?
PK Bst: inactive; ERK AVP block: inactive; FLuc inh: inactive

Results for Cc1ccc2nc(N3CCN(C)CC3)c(C#N)cc2c1 ?
PK Bst: inactive; ERK AVP block: inactive; FLuc inh: inactive; GBA mod: inactive

How did COc1ccc2cc3cc(C(=O)NCCN4CCc5ccccc5C4)oc3nc2c1 do in these assays?
PK Bst: 0.764; ERK AVP block: inactive; FLuc inh: inactive; GBA mod: inactive

Results for COc1ccccc1N1CCN(C/C=C/c2ccc(N(C)C)cc2)CC1 ?
ERK AVP block: 15.8µM; FLuc inh: inactive

What do the screens show for `Cc1ccc(-c2cc(C(=O)NCC3CCCO3)no2)cc1` (centres undefined)?
PK Bst: inactive; ERK AVP block: inactive; FLuc inh: 13µM; GBA mod: inactive

What do the screens show for `O=C(Cn1cnc2ccccc2c1=O)NCCC(=O)Nc1ccc2c(c1)OCCO2`?
PK Bst: inactive; ERK AVP block: inactive; FLuc inh: inactive; GBA mod: inactive

Results for O=C(NC1CCCCCC1)c1c(O)c2ccccc2[nH]c1=O ?
ERK AVP block: inactive; FLuc inh: inactive; GBA mod: 11.4

How did Cc1ccccc1-n1c(C)nnc1SCc1nc2ccccc2s1 do in these assays?
ERK AVP block: inactive; FLuc inh: 20µM; GBA mod: inactive

What do the screens show for `Cc1cc(=O)[nH]c(SCCOc2ccc3c(c2)CCC3)n1`?
PK Bst: inactive; ERK AVP block: inactive; FLuc inh: inactive; GBA mod: inactive

What do the screens show for `CCOC(=O)c1sc(NC(=O)c2c(C)nn(Cc3ccccc3)c2C)cc1C`?
ERK AVP block: inactive; FLuc inh: 5µM; GBA mod: inactive

What do the screens show for `Cc1ccc2c(c1)[nH]c1c(N3CCN(Cc4ccccc4)CC3)ncnc12`?
PK Bst: inconclusive; ERK AVP block: 16µM; FLuc inh: inactive

Results for C=CCn1c(C)cc(C(=O)COc2ncnc3sccc23)c1C ?
PK Bst: inconclusive; ERK AVP block: inactive; FLuc inh: 13µM; GBA mod: inactive

What do the screens show for `Cc1cnc(C(=O)Nc2ccc(F)c(F)c2)cn1`?
PK Bst: inactive; ERK AVP block: inactive; FLuc inh: inactive; GBA mod: inactive

How did COc1cccc(-n2nnc3c(=O)n(Cc4ccccc4Cl)cnc32)c1 do in these assays?
PK Bst: 6.85; ERK AVP block: inactive; FLuc inh: inactive; GBA mod: inactive

What do the screens show for `CCN1CCN(c2cc(C)c3cc(NC(=O)c4cnccn4)ccc3n2)CC1`?
ERK AVP block: inconclusive; FLuc inh: inactive

How did C=C[C@H]1CN2CC[C@@H]1C[C@H]2[C@@H](O)c1ccnc2ccc(OC)cc12 do in these assays?
ERK AVP block: inactive; FLuc inh: inactive

What do the screens show for `CCCNC(=O)OC[C@@H]1O[C@H](CCO/N=C(\C)CCC(=O)OC[C@@H]2O[C@H](c3ccccc3)C=C[C@@H]2Oc2ccc(OC)cc2)C=C[C@@H]1Oc1ccc(OC)cc1`?
ERK AVP block: inactive[11.5 µM]; FLuc inh: inactive[11.4 µM]

What do the screens show for `N#CCCSC(=S)[C@H]1CCCC1=N`?
ERK AVP block: inactive[11.5 µM]; FLuc inh: inactive[11.4 µM]

How did Oc1ccccc1OCc1nc2ccccc2s1 do in these assays?
ERK AVP block: inactive; FLuc inh: 20µM

What do the screens show for `COC(=O)CC1[C@@]2(C)C[C@@]34OC5(C)OC6(CC[C@@]7(C)C(c8ccoc8)OC(=O)C(C(C)=O)C7[C@]6(O5)C(O)[C@@]3(O)C2O)[C@]14C` (some centres undefined)?
ERK AVP block: inactive

What do the screens show for `CCCCN1CCC(CCC(=O)c2cc(Cl)c(N)cc2OC)CC1`?
ERK AVP block: inactive; FLuc inh: inactive

What do the screens show for `c1cncc(Nc2nc(-c3ccncc3)cs2)c1`?
PK Bst: inactive; ERK AVP block: 20µM; FLuc inh: inactive

What do the screens show for `CN1C(=O)CSc2ccc(NC(=O)N3CCOCC3)cc21`?
PK Bst: inactive; ERK AVP block: inconclusive; FLuc inh: inactive; GBA mod: inactive

What do the screens show for `O=C(O)CCCCCNc1nc(=S)[nH]c2ccccc12`?
PK Bst: inactive; ERK AVP block: inactive; FLuc inh: inactive; GBA mod: 7.73

What do the screens show for `CN(C)CCN(Cc1ccccc1)S(=O)(=O)c1cccc2cccnc12`?
FLuc inh: inactive

How did N#Cc1cccc(-c2cc(NCc3ccccc3)ncn2)c1 do in these assays?
ERK AVP block: 20µM; FLuc inh: inactive[2.29 µM]

Results for O=C(Nc1ccc(NC(=O)C2CC2)nc1)c1ccccn1 ?
PK Bst: inactive; ERK AVP block: inactive; FLuc inh: 20µM; GBA mod: inactive

Results for COc1cccc(C=NC=Nc2cccc(OC)c2)c1 ?
ERK AVP block: inactive; FLuc inh: inactive

What do the screens show for `CC(=O)O[C@@H]1CC[C@]2(C)[C@H]3CC[C@]4(C)[C@H](C[C@H]5CCCC[C@@]54C(C)=O)[C@@H]3CC(=O)[C@@]2(O)C1`?
FLuc inh: inactive[11.4 µM]

How did O=C1CCC(C(=O)Nc2cccc3ccccc23)N1 (centres undefined) do in these assays?
PK Bst: inactive; ERK AVP block: inactive; FLuc inh: inactive; GBA mod: inactive

Results for O=c1c(-c2cccs2)nc2cnc(N3CCOCC3)nc2n1-c1ccccc1 ?
ERK AVP block: inactive; FLuc inh: inactive[11.4 µM]

Results for CC(=O)Nc1cccc(C)c1 ?
ERK AVP block: inactive

What do the screens show for `N#CC(C#N)=C(N)/C(C#N)=C/c1ccc(O)cc1`?
ERK AVP block: 12.6µM; FLuc inh: inactive

How did NC([N-]/N=C/c1ccccn1)=[S]=[Fe].O=S(=O)(O)O do in these assays?
ERK AVP block: inactive[11.5 µM]; FLuc inh: inactive[11.4 µM]

What do the screens show for `Cc1cc(C)c(C)c(S(=O)(=O)NCc2ccco2)c1C`?
PK Bst: 11; ERK AVP block: inactive; FLuc inh: inactive; GBA mod: inactive

How did O=C(c1cc(-c2ccc(Cl)cc2Cl)on1)N1CCOCC1 do in these assays?
PK Bst: 6.3; ERK AVP block: inactive; FLuc inh: 7.9µM; GBA mod: inactive

How did COC(=O)c1ccc(C(NC(=O)OCc2ccccc2)/C(C)=C/[C@@H](C)C(=O)NCCO)cc1 (some centres undefined) do in these assays?
ERK AVP block: inactive

Results for c1ccc2c(c1)oc1c(Nc3ccc(CN4CCOCC4)cc3)ncnc12 ?
PK Bst: inactive; ERK AVP block: 20µM; FLuc inh: 16µM; GBA mod: inconclusive

Results for COC(=O)C/C=C\[C@@H](C)[C@@H](/C=N\OCC[C@H]1C=C[C@H](OC(C)=O)[C@@H](COC(C)=O)O1)NS(=O)(=O)c1ccc(C)cc1 ?
ERK AVP block: inactive[11.5 µM]; FLuc inh: inactive[11.4 µM]

What do the screens show for `Cc1nc2cc(NC(=O)NCc3ccco3)ccc2n1C`?
PK Bst: inactive; ERK AVP block: inactive; FLuc inh: inactive; GBA mod: inconclusive

What do the screens show for `CCc1nnc(NC(=O)CSc2nnc(CNc3ccc(Cl)cc3)o2)s1`?
PK Bst: inactive; ERK AVP block: inactive; FLuc inh: inactive; GBA mod: 15

What do the screens show for `CCN1CCN(Cc2ccc(NC(=O)Nc3ccc(OC)cc3)cc2)CC1`?
ERK AVP block: inactive; FLuc inh: inactive

How did CN1CCc2c(sc3c2C(=O)NC(c2cccc(OC(=O)c4cccs4)c2)N3)C1 (centres undefined) do in these assays?
ERK AVP block: inactive; FLuc inh: inactive

What do the screens show for `CCC(C)C(=O)N1CCc2cc(-c3csc(N)n3)ccc21` (centres undefined)?
PK Bst: 8.1; ERK AVP block: inactive; FLuc inh: 10µM; GBA mod: inconclusive
